Among the data in PubChem BioAssay (NCI) are growth values, retold here.

Values joined by “and” are separate entries in the source; they are usually repeats but may differ in a detail not shown here. Equal entries are not always repeated. The panel holds about 83,000 compounds, 20% with a hit somewhere; the sample as a whole holds those more often.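 Single-dose data. Exposure time 48 hours. Values below 10 considered active.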 Values without a mark were called inactive.

This test deals with SF-268 CNS. The test is described as follows: NCI-60 one-dose screen, 48 h (100 = growth as untreated, 0 = no growth, -100 = all killed). As to conditions: 10 µM unless noted.
As for `COc1cc(/C=C(/c2ccccc2)[N+](=O)[O-])c(OC)c2c1OCO2`, the growth was 21.1%.

Regarding `C=C1C(=O)O[C@H]2[C@H]1CC/C(COC(=O)NCCCCNC(=O)OC/C1=C/CC[C@@]3(C)O[C@H]3[C@H]3OC(=O)C(=C)[C@@H]3CC1)=C\CC[C@@]1(C)O[C@@H]21`, the growth was 48.7%.

Consider `COc1ccc(N2CCN(S(=O)(=O)c3oc(-c4ccccc4)nc3C#N)CC2)cc1`, for which the growth is 102%.

Consider `COc1ccc(-c2cc3cnc4ccccc4c3oc2=O)cc1`, for which the growth is 99.7%.

Regarding `CCOC(=O)c1nc2c3ccccc3cnn2c1C(=O)c1ccc(OC)cc1`, the growth is 103%.

In the case of `Cc1ccc2c(c1)C(C)Cc1c(ncnc1-n1cnc3cc(C)ccc31)N2C` (stereo not drawn), the growth was 25.6%.

For `CCN1C(=O)N(c2ccccc2)C2NC(=S)N(/N=C/C=C/c3ccccc3)C21` (stereo not drawn), the growth is 31.9%.

For the compound `COc1ccc(-c2[nH]c3ccccc3c2-c2ccc(OC)cc2)cc1`, the growth was 61.4%.

As for `COc1ccc(Cn2cc(C(=O)Nc3cccnc3Nc3ccccc3)nn2)cc1`, the growth was 96%.

`CSc1nnc(-c2cc3c([nH]c4ccccc43)c(-c3cccc(O)c3)n2)n1-c1ccc(C)cc1`: the growth is 48.7%.

Consider `CN(Cc1ccccc1)c1nc(Cl)c(C2CC(c3ccc4c(c3)OCO4)=NN2c2cc(Cl)cc(Cl)c2)s1` (stereo not drawn), for which the growth was 94.8%.

In the case of `COc1ccc(C2Nc3nc(SC)nc(N)c3N=C3c4ccccc4CCC32)cc1` (stereo not drawn), the growth was 73.4%.

For the compound `CCN(CC)CCOc1ccc(/C(=C(\Cl)c2ccccc2)c2ccccc2)cc1`, the growth was 62.8% and 103%.
